Screens: PubChem, National Center for Advancing Translational Sciences (NCATS)
An excerpt weighted towards active compounds, which were near 18% of everything screened.
CtBP-E1A blk: CtBP/E1A binding inhibition. AlphaScreen GST-E1A/His-CtBP binding, 1536-well; stronger effect = lower value. activity change, % (test concentration not listed). hit rate 0.49% among 340,000; in the data active = activity change below about -65%; inconclusive = mostly about -30% to -63%
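AlphaScreen with 125 nM GST-E1A and 125 nM His-CtBP (5X stocks) in Tris pH 8.0, 300 mM NaCl, BSA, Tween 20, TCEP. Compounds preincubated 2 h at 37 deg C, then glutathione donor/nickel acceptor beads added for 1 h at 37 deg C in dark.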
TDP1 block: inhibitors of human tyrosyl-DNA phosphodiesterase TDP1; hit rate 0.28% among 350,000; recombinant TDP1, AlphaScreen DNA substrate cleavage; Potency, µM (series often up to 130 µM), for the others: top-dose activity change, negative = inhibition, hits mostly inhibitors; AID 485290; note: potency is the fitted concentration of half-maximal effect; nearly all actives have a fitted effect of over 40% in size
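Recombinant E. coli-expressed Tdp1 (1 nM) preincubated with compound 15 min at RT, then 5'-biotin/3'-phosphotyrosine-FITC DNA substrate (15 nM) added for 5 min. AlphaScreen beads (10 ug/ml) added, 10 min RT; tyrosine-FITC cleavage read as signal loss.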
TDP1 cell noCPT: qHTS for Inhibitors of human tyrosyl-DNA phosphodiesterase 1 (TDP1): qHTS in cells in absence of CPT; DT40 Tdp1-/- hTDP1 cells, no CPT, ATP luminescence, 48 h; Potency, µM (top dose mostly 46.2 µM), inactives show at the highest dose activity change, negative = growth inhibition, hits mostly inhibitors; hit rate 15% among 420,000; AID 686978, 2013; note: potency is the fitted concentration of half-maximal effect; nearly all actives have a fitted effect of over 55% in size
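Compound effects on proliferation are scored in DT40 Tdp1-/-;hTDP1 cells in the absence of CPT. ATP levels (CellTiter-Glo luminescence) are recorded after a ≥48 hr, 37 °C incubation.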
DT40 TDP1 CPT: DT40-hTDP1 cell growth loss with CPT; Potency, µM (doses to about 46.2 µM), for the others: at the top dose activity change, negative = growth inhibition, usual class: inhibitors; hit rate 12% among 420,000; chicken DT40 Tdp1-/-;hTDP1 cells + 20 nM CPT, ATP luminescence, 48 h; note: potency is the fitted concentration of half-maximal effect; nearly all actives have a fitted effect of over 55% in size
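Chicken DT40 Tdp1-/- cells stably complemented with human TDP1 were seeded at 400 cells/well in medium containing 20 nM camptothecin, exposed to pin-transferred compounds, and grown at 37 °C for at least 48 hr. Viability was read as ATP luminescence.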
IL-1B inflam inh: inflammasome signaling inhibition, IL-1 beta readout. THP-1 LPS/ATP IL-1B secretion, AlphaLISA, 16 h; stronger effect = lower value. activity change, % at 57.5 µM. hit rate 4.7% among 360,000; in the data active = activity change below about -50%; inconclusive = mostly about -30% to -49%
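Secreted IL-1B measured by AlphaLISA bead assay after 16 h compound exposure of THP-1 cells; compounds (final up to 57.5 uM) added 1 h before LPS (250 ng/mL) and ATP (1.25 mM) stimulation; lower signal means less secretion.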
Six1-Eya2 inh: inhibitors of human Six1/Eya2 interaction; hit rate 0.56% among 360,000; Q15475+O00167; AID 651725; activity change, % (concentration not given with the values); AlphaScreen GST-Six1/His-Eya2 binding, biochemical; stronger effect = lower value; in the data active = activity change below about -65%; inconclusive = mostly about -30% to -63%
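AlphaScreen luminescence read after one hour at 37 °C in darkness. Pin-transferred compounds met GST-Six1 and His-Eya2 protein (5X stock 250 nM/500 nM) plus glutathione donor and Ni-chelate acceptor beads (5X, 50 ug/mL).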
Numbers without * were called inactive; ? = inconclusive; . = no result shown. Unless noted, calls come from the whole dose curve; as a rule, active = well fitted curve in the direction sought with a large enough effect; inconclusive = small, poorly fitted or top-dose-only effect, or another doubt; inactive = no such curve, though single readings can be large; an effect the other way counts as inactive or inconclusive. % is set by controls: 0 for no effect and ±100 for the full control effect.

SMILES	CtBP-E1A blk	TDP1 block	TDP1 cell noCPT	DT40 TDP1 CPT	IL-1B inflam inh	Six1-Eya2 inh
CCCCc1nn2c(=O)cc(COC(=O)c3cccc(NC(=O)c4cccc(C)c4)c3)nc2s1	.	4%	0%	9%	.	.
CCOC(=O)c1c(NC(=O)CC2SC(N)=NC2=O)sc(C)c1C (stereo not given)	-22	6%	-40%	23µM*	-7	0
Cc1cccc(C(=O)Nc2ccc(C)c(OC(=O)c3cccc(C)c3)c2)c1	.	4%	.	.	.	.
O=C(O)/C=C/c1cn(-c2ccccc2)nc1-c1cc2ccccc2oc1=O	9	2%	17%	-22%	44	16
CN(CCCNC(=O)CSc1cc(=O)n(C)c2ccc(Cl)cc12)Cc1ccccc1	-10	1%	?	?	-54*	-5
Cc1nc2cc(-c3ccsc3-n3c(C)ccc3C)[nH]n2c(=O)c1Cl	?	.	?	-25%	?	-78*
COc1ccc(C(=O)N2CCCC(c3nc(SCc4ccccn4)ncc3C)C2)cc1F (stereo not given)	.	.	7.3µM*	9.2µM*	.	.
COc1ccccc1OCC(=O)N(Cc1nc(-c2ccc(Cl)cc2)no1)C(C)C	2	2%	16µM*	?	-26	-2
CCC(=O)Nc1cc(Cl)ccc1N1CCN(C(=O)CC)CC1	12	7%	?	-26%	-11	-1
COc1ccc(S(=O)(=O)NNC(=O)C(=O)NNc2ccccn2)cc1	?	7%	-19%	-19%	0	-91*
COc1ccc(C2N3CC4(C)CN2CC(c2ccccc2)(C3)C4=O)cc1OC (stereo not given)	.	-2%	-17%	-25%	.	.
CCOc1ccccc1N(CC(=O)Nc1ccc(OC)c(Cl)c1)S(=O)(=O)c1ccccc1	.	-5%	.	.	.	.
COc1ccc(S(=O)(=O)N2CCSCC2)cc1C(N)=O	2	.	0%	?	9	4
CC(C(=O)Nc1cc([N+](=O)[O-])ccc1Cl)N1CCN(c2ccccc2O)CC1 (stereo not given)	-12	11%	13µM*	?	6	-12
Oc1ccc(Br)cc1/C=N/Nc1nc(N2CCCCC2)nc(N2CCOCC2)n1	13	6%	?	15µM*	?	6
COc1ccc(-c2nnc(NC(=O)c3ccc(F)cc3)o2)cc1	-1	11%	?	2.9µM*	45	-9
CCOC(=O)c1cc(-c2ccccc2)n(CCCC(=O)Nc2cc(C)ccc2OC)c1C	.	7%	23µM*	18µM*	.	.
Cc1c(NC(=O)C2CCCCN2S(=O)(=O)c2ccc(Cl)cc2)c(=O)n(-c2ccccc2)n1C (stereo not given)	3	-1%	-18%	-9%	2	-6
Cc1ccc2nc(-c3cccc(Br)c3)c(CC3CCCCC3)n2c1	5	.	?	?	-5	-1
O=C(COc1coc(CN2CCc3ccccc32)cc1=O)NCCc1ccccc1	0	1%	18µM*	?	9	-6
Cc1cnc(C(=O)N2CCCC(C(=O)c3cccc(OC(C)C)c3)C2)cn1 (stereo not given)	0	5%	-26%	?	11	-4
COc1ccccc1C1CCN(C(=O)c2cccc([N+](=O)[O-])c2)CC1	-2	0%	16µM*	?	.	-2
CCOc1ccc(CCNC(=O)c2cc3sccc3n2C)cc1OCC	?	6%	10µM*	16µM*	-6	-20
Cc1ccccc1-c1nn(-c2ccc(F)cc2F)cc1CNCC(C)O (stereo not given)	.	-4%	?	-28%	-19	-1
CC(C)CC(CO)N1CCN(C(=O)c2ccc(Cl)c(Cl)c2)CCC1=O (stereo not given)	2	.	-6%	?	-4	-1
SMILES	CtBP-E1A blk	TDP1 block	TDP1 cell noCPT	DT40 TDP1 CPT	IL-1B inflam inh	Six1-Eya2 inh
COc1cc(C(=O)N/N=C/c2ccsc2C)cc(OC)c1OC	-6	4%	0.65µM*	1.2µM*	56	-6
CCN(C(=O)CSc1nc2n[nH]c(C)c2c(=N)n1-c1cccc(OC)c1)c1cccc(C)c1	.	8%	?	23µM*	.	.
CCCCNC(=O)C[C@@H]1C[C@@]2(C(=O)OCC)CCCC=C2N(CCC2=CCCCC2)C1=O	-5	.	8.2µM*	8.2µM*	-2	-1
Cn1c(N)c(C(=O)COC(=O)Cc2c(F)cccc2Cl)c(=O)n(C)c1=O	-7	1%	2%	0%	16	-3
O=C(COc1cccc2ccccc12)Nc1ccc(Cl)cc1C(=O)O	3	5%	?	?	56	-9
CCN(CC)CCN1c2ccccc2Sc2ccccc21	-20	4%	?	?	0	-14
CC(C)Cn1c(N)c(C(=O)COC(=O)C2Cc3ccccc3CN2S(C)(=O)=O)c(=O)n(C)c1=O (stereo not given)	-3	28µM*	5.2µM*	6.5µM*	-9	-3
O=S(=O)(NCC1CCCO1)c1ccc(S(=O)(=O)N(Cc2ccccn2)C2CC2)cc1 (stereo not given)	-11	5%	?	-5%	-18	-4
CCCSc1ccccc1C(=O)N1CCN(C(=O)c2ccco2)CC1	-17	2%	16%	-8%	3	-3
Cc1ccc(C)c(Sc2ccc(NC(=O)CCl)cc2)c1	0	3%	18µM*	16µM*	-88*	20
Cc1ccc(NC(=O)C2(C)CCN2Cc2csc3ccccc23)cc1 (stereo not given)	2	.	?	?	?	-2
Cn1c(=O)c2c(nc(Br)n2CC(=O)C23CC4CC(CC(C4)C2)C3)n(C)c1=O	-15	7%	18µM*	23µM*	-6	6
COc1cccc(CNC(=O)C2CCN(S(=O)(=O)c3cn(C)cn3)CC2)c1	.	-1%	-5%	1%	.	.
COc1ccc(CCNC(=O)C2=CC=CN3CCS(=O)(=O)N=C23)cc1	4	0%	24%	-9%	0	19
CCOC(=O)[C@]12CCCC=C1N(CCc1ccc(OC)c(OC)c1)C(=O)[C@H](CC(=O)NCCc1ccccc1OC)C2	-6	.	16µM*	13µM*	-3	-3
CC(=O)N1CCc2cc(Br)cc(S(=O)(=O)CCC(=O)NCc3ccc(F)cc3)c21	.	3%	?	-6%	.	.
